Compound activity: PubChem, National Center for Advancing Translational Sciences (NCATS)
This excerpt belongs to a sample that is enriched for hits.
MARV entry inh: qHTS for inhibitors of binding or entry into cells for Marburg Virus | Marburg virus pseudotyped entry inhibition, cell reporter | AID 540276, 2011 | hit rate 1.8% among 300,000 | Potency, µM (series often up to 37.8 µM), without a hit: top-dose activity change, negative = inhibition, hits mostly inhibitors; calls by dose curve; tested in HEK293 cells; also: potency is read from the fitted curve at half-maximal effect; % is scaled to controls: 0 for no effect and ±100 for the full control effect
Vaccinia Venus: qHTS for Stage-Specific Inhibitors of Vaccinia Orthopoxvirus: Venus Reporter Primary qHTS; Vaccinia virus Venus reporter expression, fluorescence; Potency, µM (series often up to 36.5 µM), without a hit: at the top dose activity change, negative = inhibition, hits mostly inhibitors; hit rate 0.46% among 330,000; calls by dose curve; tested in A549 cells; also: potency is read from the fitted curve at half-maximal effect; % is scaled to controls: 0 for no effect and ±100 for the full control effect; nearly all actives have a fitted effect of over 30% in size
VACV mCherry inh: qHTS for Stage-Specific Inhibitors of Vaccinia Orthopoxvirus: mCherry Reporter Primary qHTS; Vaccinia virus mCherry reporter infection, fluorescence; hit rate 0.63% among 310,000; Potency, µM (top dose mostly 36.5 µM), for the others: top-dose activity change, negative = inhibition, most hits filed as inhibitors; calls by dose curve; tested in A549 cells; also: potency is read from the fitted curve at half-maximal effect; % is scaled to controls: 0 for no effect and ±100 for the full control effect; nearly all actives have a fitted effect of over 35% in size
Shiga toxin inh: A qHTS for Small Molecule Inhibitors of Shiga Toxin | inhibition, % at 38.7 µM | hit rate 9.2% among 290,000 | Vero cells, Shiga toxin protein synthesis inhibition reporter | AID 2315, 2010; in the data active = inhibition mostly above about 28%, no sharp cut-off; inactive = mostly below about 43%; also: 0% is about no effect
CHX counter: Cycloheximide Counterscreen for Small Molecule Inhibitors of Shiga Toxin; AID 2314, 2010; cell reporter, cycloheximide protein synthesis inhibition counterscreen; max response, %; hit rate 12% among 300,000; in the data active = max response mostly above about 13%, no sharp cut-off; inactive = mostly below about 14%; also: read at 38.3 µM for the half of the compounds with a filed dose; 0% is about no effect
LASV entry inh: qHTS for Inhibitors of binding or entry into cells for Lassa Virus; Lassa virus pseudotype entry inhibition, cell reporter; Potency, µM (titrated, usually from 37.9 µM), without a hit: at the top dose activity change, negative = inhibition, hits mostly inhibitors; hit rate 1.2% among 300,000; AID 540256, 2011; calls by dose curve; tested in HEK293 cells; also: potency is read from the fitted curve at half-maximal effect; % is scaled to controls: 0 for no effect and ±100 for the full control effect; nearly all actives have a fitted effect of over 50% in size
Starred values were filed as active, the others as inactive; i = inactive; ? = inconclusive; / = no result given; [ ] = dose if it differs, or a comment.

SMILES	MARV entry inh	Vaccinia Venus	VACV mCherry inh	Shiga toxin inh	CHX counter	LASV entry inh
O=C(Nc1ncc(Cc2cccc(Cl)c2Cl)s1)C1CCCO1 (configuration not stated)	?	-24.9%	i	100.5*	47.5*	?
O=C1CSC(c2cn(-c3ccccc3)nc2-c2ccccc2)N1Cc1ccco1 (configuration not stated)	?	-29.1%	/	35.4	19.3*	?
CN(C)C=Nc1ccc2nc3c(cc2c1)[nH]c1ccccc13	/	/	/	73.8*	38.9*	/
CCC(=O)Nc1nnc(SCC(=O)c2ccc3c(c2)Cc2ccccc2-3)s1	?	5.8%	0.3%	-6.6	-1.9	6.51µM*
CN(C)c1ccc(C(=O)OCc2ccccc2)cc1	-0.5%	-20.8%	-5.9%	50.8	35.1*	?
CCCCOc1ccc(C2(C)NC(=O)N(C)C2=O)cc1 (configuration not stated)	/	/	/	30.3	-1.0	/
CCc1ccc(OC(=O)c2cncc(Br)c2)cc1	?	-3.2%	-5.5%	21.7	18.2*	?
O=C(N/N=C/c1c[nH]c2ccccc12)C1CC1c1ccccc1 (configuration not stated)	?	-18.7%	-23.6%	-13.6	1.3	2.82µM*
CC(CC(=O)NCc1ccc(Cl)cc1)CC1=NS(=O)(=O)c2ccccc2N1 (configuration not stated)	/	-10.2%	0.3%	/	/	-13.5%[46.1 µM]
CC(C)C(NS(=O)(=O)c1cccs1)C(=O)NCc1ccccc1 (configuration not stated)	-10.7%[46.1 µM]	2.7%	-7.2%	-3.6	-1.9	-1.0%
COc1cccc(/C=C/C(=O)NCCc2ccc3c(c2)OCCO3)c1	3.1%	-4.9%	-13.1%	22.9	8.4	-5.8%
COC1(OC)C(/C=C/c2ccc(Cl)cc2)C(C#N)(C#N)C1(OC)OC (configuration not stated)	?	?	?	40.6*	19.3*	?
COc1ccc(NC(=O)C(=O)N/N=C\c2ccc(CNC(=O)C(=O)Nc3ccc(C)c(C)c3)o2)c(OC)c1	?	-9.4%	i	/	-0.9	?
CCOc1ccc2c(c1)C(c1ccccc1)=NNC(c1ccccc1)=N2	11.0%	-10.1%	-14.8%	57.4*	45.4*	19.6%
CCN1CCN(C(=O)c2ccc3c(c2)N(Cc2ccccc2F)C(=O)c2ccccc2S3=O)CC1 (configuration not stated)	11.8%[46.1 µM]	-6.2%	1.8%	/	/	1.2%[46.1 µM]
C=CCCC(=O)Nc1ccc(Br)cn1	?	-28.4%	-6.4%	30.8	27.5	?
COc1ccc(-c2csc(NC(C)c3nc4cc(Cl)c(N5CCCCC5)cc4n3CCCO)n2)cc1 (configuration not stated)	/	?	8.91µM*	/	/	/
COc1cc(OC)c2cc(C(=O)N/N=C/c3ccccc3O)[nH]c2c1	/	?	1.12µM*	5.0	-0.6	/
COc1cccc(C(=O)Nc2ccc3[nH]c(=O)[nH]c3c2)c1OC	-15.2%[46.1 µM]	-6.3%	-10.4%	54.2*	8.4	/
O=C1N/C(=C\c2ccc(O)cc2)C(O)=C1C=NCc1ccccc1	?	?	?	14.4	15.9*	?
COc1ccc(/C(O)=C/C(=O)C(=O)NNC(=O)c2ccccc2)cc1	17.2%[46.1 µM]	-12.4%	-14.1%	32.7	29.9*	1.4%[46.1 µM]
COC(=O)c1ccc(NC(=O)c2ccccc2C(=O)Nc2ccc(C(=O)OC)cc2)cc1	?	-9.9%	i	/	/	-9.6%[46.1 µM]
Fc1cccc2sc(N3CCOCC3)nc12	?	/	/	51.8*	15.2*	?
COc1ccc2c(c1)CCC2=O	/	-11.7%	40.3%	/	/	/
CC(=O)c1cc(C#N)c(SCC(=O)O)nc1C	?	-3.5%	-11.6%	-6.6	-5.4	0.2%
SMILES	MARV entry inh	Vaccinia Venus	VACV mCherry inh	Shiga toxin inh	CHX counter	LASV entry inh
O=C(O)CC(NS(=O)(=O)c1ccc(Br)s1)c1ccccc1 (configuration not stated)	/	-5.6%	-10.6%	/	/	-1.4%[46.1 µM]
CN(C)S(=O)(=O)N1CCC(Oc2cccc(C(=O)NC3CCCCCC3)c2)CC1	?	-22.6%	?	17.5	-1.8	?
CC(=O)N1CCc2cc(S(=O)(=O)NC(Cc3ccccc3)C(=O)Nc3ccc(C)cc3C)ccc21 (configuration not stated)	-25.4%[46.1 µM]	-9.3%	0.2%	/	/	-16.0%[46.1 µM]
COc1ccc(NC2=C(Cl)C(=O)N(CCc3ccccc3)C2=O)c(OC)c1	-6.5%	-16.4%	-4.1%	58.7*	73.0*	12.4%
OCc1cnc(SCc2cccc(F)c2)n1Cc1ccc(F)cc1	/	-7.2%	-13.7%	/	/	17.3%[46.1 µM]
COc1cccc(NC(=O)c2cc3ccccc3cc2OC)c1	/	/	/	107.8*	54.6*	/
Cc1cccc2sc(NC(=O)CCNS(=O)(=O)c3cccs3)nc12	0.2%	/	/	-5.9	0.9	-11.4%
CCOC(=O)c1c(C)[nH]c(N=Nc2ccccc2)c1C	-14.2%	-18.4%	/	82.0*	54.5*	?
CSc1ncnc2c1ncn2CCCNCCc1ccccn1	/	-1.4%	-9.1%	/	/	/
NC1(N)OC(CN2C(=O)C3=C(CCCC3)C2=O)CS1 (configuration not stated)	-6.2%	/	/	/	/	/
O=C(NCc1ccco1)c1cc(-c2cccs2)nc2ccccc12	?	-1.7%	-11.8%	14.2	13.4*	-18.3%
Cc1ccc2[nH]c(C(=O)Nc3ccccc3)cc2c1	?	-17.6%	-14.0%	/	/	20.2%[46.1 µM]
COCCn1c(C)cc(/C=C(\C#N)C(=O)OC(C)C(=O)Nc2ccc(NC(C)=O)cc2)c1C (configuration not stated)	?	-6.7%	i	/	/	-14.9%
CCn1c2ccccc2c2cc(NC(=O)COC(=O)c3cccc(S(=O)(=O)NC)c3)ccc21	-23.4%	?	?	-3.1	4.7	1.1%
COc1ccc(CCC(=O)NCc2ccc3c(c2)CCN3C(=O)c2cccc(C)c2)cc1	/	?	-19.9%	/	/	-7.6%[46.1 µM]
COc1ccc(OC)c(CNC(=O)c2c(C)oc3ncn(C)c(=O)c23)c1	/	-8.1%	i	/	/	16.1%[46.1 µM]
CCCCCOC(=O)c1ccc(OC(=O)c2cncc(Br)c2)cc1	-1.2%	-3.5%	i	26.6	20.7*	18.9%
C/C(=N\NC(=O)c1c(Cl)cnn1C)c1cccnc1	/	/	/	55.8*	39.4*	/
Cc1ccc(C(=O)Nc2nc3ccccc3c(=O)s2)cc1	-20.9%	-11.4%	i	101.4*	43.5*	-20.9%
Cc1c2c(=O)n(-c3nc4ccccc4s3)nc-2cc(O)n1Cc1ccccc1	/	/	/	22.3	11.4	/
Cc1ccc(C(=O)Nc2ccc3c(c2)CCC3)cc1	?	/	/	5.5	23.5	16.4µM*
Cc1ccc(SCC(=O)c2ccc(CC(=O)O)s2)cc1	16.8%[46.1 µM]	4.2%	i	24.1	19.5*	?
